Experimental data taken from PubChem BioAssay AID1981 (Southern Research Specialized Biocontainment Screening …, 2009).
Screen size: about 2,200 compounds; about 480 (22%) were called active. The rule behind the calls is not given here. A selection follows. Entries with a potency or affinity are not part of this list.

experiment: S. Typhimurium GFP fluorescence modified counterscreen for PhoP regulon inhibitor project dose response (AID 1981); settings: 4 h; series mostly up to 150 µM

Structure (SMILES) | outcome
Cc1ccc(-n2ncc3c(N4CCN(c5ccccc5)CC4)ncnc32)c(C)c1 | inactive
O=C(CC1SC(=NCc2ccccc2)NC1=O)Nc1ccccc1 (configuration not stated) | inactive
Cc1nn(C)c(C)c1S(=O)(=O)N1CCC(C(=O)NC2CCCCC2)CC1 | inactive
COc1cc(NC(=O)CSc2nnnn2Cc2ccc3c(c2)OCO3)cc(OC)c1 | inactive
Cc1ccc(N)cc1-n1c(C)ccc1C | inactive
CC(C)(C)c1ccc(C(=O)Nc2ccc(C=C(C#N)C#N)cc2)cc1 | inactive
COCCSc1ccccc1C(=O)NCC1CCCO1 (configuration not stated) | inactive
Cn1c(NCc2cc(Br)ccc2O)nc2ccccc21 | inactive
O=S(=O)(Nc1ccc2c(c1)nc1n2CCN(Cc2ccccc2)C1)c1ccc(Cl)cc1 | inactive
C=CCn1c(SCc2c(C(=O)OC)sc(N)c2C(=O)OC)nnc1-c1ccc(Cl)cc1 | inactive
CCC(CC)C(=O)NCCc1ccc(OC)cc1 | inactive
O=C(Cn1cnc2ccccc2c1=O)NCc1ccco1 | inactive
CC(=O)NCCOc1c(C)cc(S(N)(=O)=O)cc1C | inactive
C=CCOc1ccc(CNc2nn[nH]n2)cc1 | inactive
COC(=O)Cc1c(C)nc2nc(NCc3ccc(Cl)cc3)[nH]n2c1=O | inactive
CN(C)C(=O)On1c(-c2ccccc2)nc2ccc(Cl)cc21 | inactive
CC(C)N(Cc1nc(-c2ccccc2)no1)C(=O)CN(C)S(=O)(=O)c1ccccc1 | inactive
Cc1ccc(Nc2cc(C)nc3nc(C)nn23)cc1 | inactive
COc1ccc(Nc2nnc(SCc3cn4c(C)cccc4n3)s2)cc1 | inactive
CCOC(=O)N1CCN(S(=O)(=O)c2ccc(C(=O)NNc3nc4cc(C)cc(C)c4s3)cc2)CC1 | inactive
Cc1ccc(Nc2nc(Cl)nc(N(C)C#N)n2)cc1 | inactive
Cc1ncc(C23CC4CC(CC(C4)C2)C3)[nH]1 | inactive
CCN(CC)c1nc2n(c(=O)n1)CCO2 | inactive

Structure (SMILES) | outcome
COc1ccc2c(c1)cc1n2CCN2CCCN=C12 | inactive
C=CCSC1=Nc2sccc2C2=NC(=O)CN12 | inactive
COc1ccc(NC(=O)CSc2nccn2-c2ccccc2)cc1 | inactive
O=C(/C=C/c1ccc2c(c1)OCO2)N1CCN(c2ccccc2F)CC1 | inactive
OC(COCc1cccs1)CN1CCN(c2ccccn2)CC1 (configuration not stated) | inactive
N#Cc1c(-c2ccco2)cc(-c2ccc(F)cc2)nc1N | inactive
CN1CCN(S(=O)(=O)c2ccc(N)cc2)CC1 | inactive
CC(C)(C)c1ccc(-c2n[nH]c(=S)n2/N=C/c2ccncc2)cc1 | inactive
CC(Cl)C(=O)NNc1cccc(Cl)n1 (configuration not stated) | inactive
Cc1nc(N2CCN(Cc3ccc4c(c3)OCO4)CC2)nc2c1C(=O)CC(c1ccco1)C2 (configuration not stated) | inactive
O=C(NCc1ccccn1)c1cn(-c2ccccc2)nc1-c1ccc(Cl)cc1 | inactive
O=C(OCc1ccccc1)c1cn(-c2ccccc2)nc1-c1ccncc1 | inactive
O=C(COC(=O)c1cn(-c2ccccc2)nc1-c1ccccc1)c1cccc([N+](=O)[O-])c1 | inactive
CCc1ccc(C(c2c(C)nn(-c3ccccc3)c2N)c2c(C)nn(-c3ccccc3)c2N)cc1 | inactive
O=C(c1ccc(F)cc1)C(CN1CCOCC1)c1ccccc1 (configuration not stated) | inactive
O=C(NCc1ccccn1)Nc1cccc(Cl)c1 | inactive
COCCNCCOc1ccccc1-c1ccccc1 | inactive
COc1cc(OC)c(NC(=O)Nc2ccc(OC)c(OC)c2)cc1Cl | inactive
Cc1ccc2cc(CN(CCO)Cc3nnnn3Cc3ccc(F)cc3)c(=O)[nH]c2c1 | inactive
CCOC(=O)C(NS(=O)(=O)c1ccccc1)(C(F)(F)F)P(=O)(OCC(C)C)OCC(C)C (configuration not stated) | inactive
Cc1cc2cc(CNS(=O)(=O)c3ccc4ccccc4c3)ccc2n1C | inactive
O=C(c1ccccc1)c1coc2ccc(O)c(Cl)c12 | inactive
C#CCOc1ccc(Cl)cc1/C=N/O | inactive

Structure (SMILES) | outcome
CC(C)CNC(=O)c1ccc(COc2ccc(Cl)cc2Cl)o1 | inactive
Cc1ccc(SC(c2ccc(C)cc2)C(Cn2cncn2)C(=O)c2ccccc2)cc1 (configuration not stated) | inactive
Cc1cccc(NC(=S)NC(NC(=O)c2ccco2)C(Cl)(Cl)Cl)c1 (configuration not stated) | inactive
CCOC(=O)C1=C(C)N=c2s/c(=C\c3ccncc3)c(=O)n2C1c1ccc2c(c1)OCO2 (configuration not stated) | inactive
CCOc1ccc(S(=O)(=O)NNC(=S)Nc2ccc(Br)cc2)cc1 | inactive
CCOC(=O)c1c(NC(=O)COc2ncnc3ccccc23)sc(C)c1CC | inactive
O=C1C(Nc2ccccc2)=C/C(=N/S(=O)(=O)c2cccs2)c2ccccc21 | inactive
Cc1cc(C)c2cc(CN(Cc3cccnc3)C(=O)c3ccc(F)cc3)c(Cl)nc2c1 | inactive
COc1ccc(C(C)=O)c2c(O)cccc12 | inactive
CCN(CC)CCNC(=O)c1cn(CC)c2cc(N3CCN(C(=O)c4ccco4)CC3)c(F)cc2c1=O | inactive
CN(C)CCNC(=O)c1ccc(COCC(F)(F)F)cc1 | inactive
COc1ccc(S(=O)(=O)N2CCN(C(=O)c3c(C)nn(-c4ccccc4)c3Cl)CC2)cc1 | inactive
Cn1c(-c2ccc3c(c2)OCO3)cnc1NCc1cccc(Cl)c1 | inactive
O=C(NCCN1CCOCC1)c1ccc2ccccc2c1 | inactive
Fc1ccccc1CCNCc1cccc(Cl)c1Cl | inactive
O=C(Cc1ccccc1)NCc1ccc(F)cc1 | inactive
c1coc(CNc2c3c(nc4ncnn24)CCCC3)c1 | inactive
O=S(=O)(Nc1ccc2c(c1)nc1n2CCN(Cc2ccccc2)C1)c1ccc(F)cc1 | inactive
CCn1c(SCC(=O)Nc2ccc3c(c2)oc2ccccc23)nnc1-c1ccc(N)cc1 | inactive
CC1(C)CC(=O)C2=C(C1)N(c1ccc(F)cc1)C(N)=C(C#N)C2c1cccs1 (configuration not stated) | inactive
O=C(Oc1ccc(N(Cc2cccs2)C2=NS(=O)(=O)c3ccccc32)cc1)c1ccc(Cl)cc1 | inactive
O=C(NCCNc1ccc([N+](=O)[O-])cc1C(F)(F)F)c1ccccc1F | inactive
O=C(Nc1cnc2ccccc2c1)N1CCOCC1 | inactive

Structure (SMILES) | outcome
CCOC(=O)N1CCN(S(=O)(=O)c2ccc(C(=O)NNc3nc4c(C)cc(C)cc4s3)cc2)CC1 | inactive
O=C(c1ccco1)c1cn(CC(=O)N2CCCc3ccccc32)c2ccccc12 | inactive
O=c1cc(O)nc(SCc2ccccc2Cl)[nH]1 | inactive
Cc1cc(C(=O)N2CCN(C/C=C/c3ccccc3)CC2)no1 | inactive
Cc1[nH]c2ccccc2c1C(c1ccncc1)N1CCN(c2ccc(F)cc2)CC1 (configuration not stated) | inactive
Cn1cc(-c2nnnn2-c2cccc(C(F)(F)F)c2)c(C(F)(F)F)n1 | inactive
COC(=O)CSc1nc(SCc2ccccc2Cl)nc2c1CCCC2 | inactive
c1ccc(-c2cc(CSc3nc4ccccc4[nH]3)on2)cc1 | inactive
N#Cc1nc(Cc2cccc3ccccc23)oc1NCCCN1CCOCC1 | inactive
Cc1nc2cc(NC(=O)N3CCN(c4ccccn4)CC3)ccc2o1 | inactive
Oc1ccc(C2NCc3ccccc3-n3cccc32)cc1Cl (configuration not stated) | inactive
CC(=O)c1sc(NC(=O)COc2ccc([N+](=O)[O-])cc2)nc1C | inactive
CCn1c(SCc2ccc(F)cc2)nc2ccccc2c1=O | inactive
CCCCCc1ccc(OCCC[n+]2ccccc2)c(CCCCC)c1 | inactive
O=C(CSC1CCCCC1)Nc1ccccc1Br | inactive
COc1ccc(NC(C)C(=O)Nc2ccc(C(C)(C)C)cc2)cc1Cl (configuration not stated) | inactive
Cc1cccc(-n2c(O)c(C=NCc3cccnc3)c(=O)[nH]c2=O)c1C | inactive
Cc1ccc(C(C[N+](=O)[O-])c2c(C)cc3ccccn23)cc1 (configuration not stated) | inactive
O=C(O)CCS(=O)(=O)c1ccc(-c2ccccc2)cc1 | inactive
CNC(=O)CSc1nnc(-c2cccnc2)n1CCc1ccccc1 | inactive
Cc1ccc(-c2nc3ccccc3[nH]2)cc1NC(=S)NC(=O)c1ccccc1Br | inactive
Cc1ccc(OCc2nnc(SCC(=O)Nc3ccc4c(c3)OCO4)n2C)cc1 | inactive
CCOc1ccc(/C(O)=C2\C(=O)C(=O)N(CCN(C)C)C2c2cccc(OC)c2OC)cc1Cl (configuration not stated) | inactive

Structure (SMILES) | outcome
O=C(Cc1cccs1)Nc1cccc(-c2nc3cc4ccccc4cc3[nH]2)c1 | inactive
COc1ccc(Cl)cc1-c1nc(SCC(N)=O)n[nH]1 | inactive
O=C(OCC#CCSc1nnc(-c2cccc3ccccc23)o1)c1ccco1 | inactive
COc1ccc(Nc2nc(-c3c[nH]c4ccccc34)cs2)cc1 | inactive
CCc1ccccc1NC(=O)c1nnn(CC(=O)Nc2cccc(C)c2C)c1N | inactive
COc1ccccc1N1CCN(C(=O)c2cccc3c(=O)c(C)c(-c4ccccc4)oc23)CC1 | inactive
CCc1ccc2[nH]c(=O)c(CN(Cc3ccccc3)C(=O)Nc3ccccc3OC)cc2c1 | inactive
COc1ccccc1NC(=S)NC(=O)C(C)(C)C | inactive
COC(=O)c1ccc(C)c(NC(=O)CN(c2cc(OC)ccc2OC)S(C)(=O)=O)c1 | inactive
N#CC1(C#N)COC23CCCCC2C1(C#N)C(=N)O3 (configuration not stated) | inactive
COc1ccc(OC)c(-c2cc(C(=O)Nc3c(C)nn(Cc4ccccc4)c3C)no2)c1 | inactive
Cc1nc2ccccc2n1CC(=O)NCc1ccccc1 | inactive
CCN1CCN(C(=O)c2ccc3c(=O)n(Cc4ccccc4OC)c(=S)[nH]c3c2)CC1 | inactive
CC(C)Cc1nc2ccc(N)cc2[nH]1 | inactive
Cc1[nH]c2ccccc2c1C(=O)COC(=O)c1ccc([N+](=O)[O-])s1 | inactive
Cc1ccc(NC(=O)CSc2nnc(C3CCCCC3)n2N)cc1F | inactive
O=C(c1cccnc1Nc1ccc2c(c1)CCC2)N1CCOCC1 | inactive
O=C(Nc1cccn(Cc2c(Cl)cccc2Cl)c1=O)c1ccccc1Cl | inactive
CCCn1c(N)c(C(=O)COC(=O)c2c(C)noc2C)c(=O)n(C)c1=O | inactive
CCOC(=O)C1=CSC2=NS(=O)(=O)CCN12 | inactive
